# GLP-1R inv ag – acts as inverse agonist at human GLP-1 receptor. HEK293 GLP-1R CRE-luciferase, luminescence, 24 h; GLP-1R form is constitutively active. Potency, µM (series often up to 38.3 µM), for the others: at the top dose activity change, negative = inhibition, usual class: inhibitors. 410,000 tested, 1.6% active. AID 624417; note: % is set by controls: 0 for no effect and ±100 for the full control effect; nearly all actives have a fitted effect of over 55% in size
# Target sequence (P43220 whole entry, looked up): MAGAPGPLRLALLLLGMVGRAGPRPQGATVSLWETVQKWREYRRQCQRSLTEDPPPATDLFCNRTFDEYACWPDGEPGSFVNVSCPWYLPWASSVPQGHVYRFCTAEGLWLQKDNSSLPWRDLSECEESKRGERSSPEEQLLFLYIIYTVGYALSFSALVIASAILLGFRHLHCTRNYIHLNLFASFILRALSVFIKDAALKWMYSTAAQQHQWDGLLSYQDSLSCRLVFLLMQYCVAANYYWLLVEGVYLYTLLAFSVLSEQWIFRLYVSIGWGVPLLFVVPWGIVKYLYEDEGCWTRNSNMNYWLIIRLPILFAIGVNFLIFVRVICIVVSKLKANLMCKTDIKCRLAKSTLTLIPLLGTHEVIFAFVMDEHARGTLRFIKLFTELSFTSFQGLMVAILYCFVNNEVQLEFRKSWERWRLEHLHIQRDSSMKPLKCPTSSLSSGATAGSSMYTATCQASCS
#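 Inverse agonists were sought by their lowering of basal cAMP reporter luciferase output in HEK293 cells stably carrying constitutively active human GLP-1R, after 24 h compound treatment.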
# GLP-1R agonist – agonists of human GLP-1 receptor | 380,000 tested, 0.007% active | Potency, µM (highest dose often 45.6 µM), inactives show at the highest dose activation, most hits filed as activators | HEK293 GLP-1R CRE-luciferase, luminescence, 4-6 h; cells express a hypersensitive GLP-1R form; note: % of control where 0% means no effect
# PTHR1 ag – agonists of human PTHR1 parathyroid hormone receptor; Q03431; HEK293 GP2 PTHR1 cells, GloSensor cAMP luminescence, 1 h; Potency, µM (titrated, usually from 115 µM), for inactives: top-dose activation, hits mostly activators; 410,000 tested, 0.075% active; note: nearly all actives have a fitted effect of over 55% in size
#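 HEK-293-derived GP2 cells expressing PTHR1 and a GloSensor cAMP reporter, 3,000/well, plated overnight, given luciferin plus IBMX (each 0.5 mM as added) for 1 h at 37 °C, then compound for 1 h at 37 °C. Luminescence was read after 15 min at room temperature.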
# GLP1R cytotox – cytotoxicity in counter-screen for GLP-1R inverse agonists; HEK293 cAMP-luciferase reporter cells, luminescence, 24 h; Potency, µM (highest dose often 38.3 µM), inactives show at the highest dose activity change, negative = inhibition, most hits filed as inhibitors; 410,000 tested, 0.13% active;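 note: loss of luciferase light is scored as toxicity; % is set by controls: 0 for no effect and ±100 for the full control effect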
#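 Luminescence readout: signal drop marks cytotoxicity. Plated cells grew 12 h at 37 °C, 5% CO2, received 23 nL compound for 24 h, then got luciferase reagent, read after 12 min at RT.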
# An asterisk follows results filed as active; i = inactive; ? = inconclusive; / = not tested or not shown; [ ] = dose if it differs, or a comment. An excerpt weighted towards active compounds, which were near 1.7% of everything screened. Calls come from the whole dose curve; as a rule, active = well fitted curve in the direction sought with a large enough effect; inconclusive = small, poorly fitted or top-dose-only effect, or another doubt; inactive = no such curve, though single readings can be large; an effect the other way counts as inactive or inconclusive. Potency is the fitted concentration of half-maximal effect.
SMILES,GLP-1R inv ag,GLP-1R agonist,PTHR1 ag,GLP1R cytotox
Cc1c(Cl)cccc1-n1ncc(C(=O)Nc2ccc3c(c2)OCCO3)c1C1CCN(C(=O)OC(C)(C)C)CC1,?,/,i,-4%
CCOC(=O)c1c(NC(=O)/C=C/c2ccc(OCC)cc2)sc2c1CCCC2,7%,-6%,i,-11%
CCCCOc1ccc(Br)cc1/C(C)=N/NC1=NCCN1,2.8µM*,3%,-16%[57.5 µM],4.5µM*
CCN(c1ccccc1)S(=O)(=O)c1cc(C(=O)NCC(c2ccco2)N2CCCCC2)ccc1C (stereo unspecified),8.9µM*,-20%,-19%,?
COc1cccc(NC(=O)CSc2nnc3scc(-c4ccc(Cl)cc4)n23)c1,5%,/,-82%,2%
COc1cc(CNc2ccc3[nH]c(=O)[nH]c3c2)cc(Cl)c1OCc1ccccc1F,3%,/,-6%,-6%
CCOC(=O)c1ccccc1NC(=O)NCc1cccn1Cc1ccc(F)cc1,?,/,-23%,-13%
COc1ccc2cc(CNCCOCCOCCNCc3ccc4cc(OC)ccc4c3)ccc2c1,?,-37%,i,4µM*
CC(=O)c1cccc(NC(=S)NCc2ccco2)c1,-17%,-5%,-12%,-30%
COc1cc(NC(=O)c2nccnc2N)cc(C(=O)Nc2cccc(C(F)(F)F)c2)c1,-6%,-9%,-7%,13%
CCOC(=O)C1=C(C)NC(C)=C(C(=O)OCC)C1c1sccc1C,7.9µM*,4%,-34%,-18%
CCN1C(C(=O)c2ccccc2)=C(OC(=O)c2ccccc2OC)c2ccccc2S1(=O)=O,10µM*,/,-51%,?
COc1cccc(N2CCN(C3=NS(=O)(=O)C(c4ccc(C)cc4)=C3C)CC2)c1,11%,/,i,-1%
Cc1ccc(NC(=O)CSc2nc(-c3ccco3)nc3cc(=O)[nH]n23)cc1,2%,/,i,10%
O=C(O)C(Cc1ccccc1)N1C(=O)/C(=C/c2ccccc2)SC1=S (stereo unspecified),?,-6%,-6%,1%
COc1ccc(OCCSc2nnc(CCNC(=O)c3ccc(Cl)c(Cl)c3)n2C)cc1,10µM*,12%,i,4%
O=C(Cc1ccc(F)cc1)Nc1ccccc1Sc1ccccc1,?,17%,-17%,10%
Cc1ccc(NS(=O)(=O)c2cccc(C(=O)NC3CCN(Cc4ccccc4)CC3)c2)c(C)c1,?,-4%,-12%,11µM*
Cc1ccc(S(=O)(=O)N2CCCc3cc(NC(=O)c4ccccc4Cl)ccc32)cc1,-15%,/,-6%,0%
COc1ccc(NC(=O)Cn2c(-c3ccccc3)cn(-c3ccc(C)cc3)c2=O)cc1,10µM*,-11%,i,-16%
CCC1Oc2ccc(C)cc2N(CC(=O)N(Cc2ccc(C)o2)C2CCCC2)C1=O (stereo unspecified),4.5µM*,-17%,-4%,-37%
COc1ccccc1N1CCN(C(=O)CSc2nc3ccccc3nc2Cc2ccc(C)cc2)CC1,?,/,-34%,-6%
CSc1nn(Cc2cccc(Cl)c2)c(N(C(C)=O)C(C)=O)c1S(=O)(=O)c1ccccc1,13µM*,-4%,-16%,-13%
COc1cc(C2Nc3ccccc3-c3nnc(SCc4ccc(C)cc4)nc3O2)cc(OC)c1O (stereo unspecified),-5%,/,-11%,8%
COc1cccc(CNC(=O)CSc2ccc(-c3sc(-c4ccccc4)nc3C)nn2)c1,7%,/,-24%,0%
SMILES,GLP-1R inv ag,GLP-1R agonist,PTHR1 ag,GLP1R cytotox
COc1ccc(-c2[nH]ncc2CN(C)CCCN2CCOCC2)cc1F,16%,3%,i,-5%
Cc1cccc(NC(=O)c2cc(S(=O)(=O)c3ccccc3)ccc2Cl)c1,8.9µM*,-20%,-16%[57.5 µM],-10%
COCCCN1C(=O)c2[nH]nc(-c3ccccc3O)c2C1c1ccc(OCc2ccccc2)cc1 (stereo unspecified),?,/,-90%,?
Cc1ccccc1NC(=O)c1cn(-c2ccccc2)nc1-c1ccccc1,10µM*,5%,-33%,0%
Cc1cccc(-n2ncc3c(N4CCCCCC4)ncnc32)c1,-14%,/,-45%,1%
CC1CCCN(C(=O)COc2ccc(-c3ccccc3)cc2)C1 (stereo unspecified),11µM*,19%,i,-14%
CCOC(=O)c1cnc(-n2nc(C)cc2C)nc1NC1CCCCC1,1.3µM*,0%,-32%,1µM*
CCCCOC(=O)C1=C(C)NC(=O)NC1c1cccc([N+](=O)[O-])c1 (stereo unspecified),1%,9%,-49%,-7%

# Source: PubChem
